# Assay outcomes as filed in PubChem BioAssay.
# Rows were chosen to be rich in hits. Some 21% of all compounds tested hit in one or more screens of this group.
# TDP1 cell noCPT = qHTS for Inhibitors of human tyrosyl-DNA phosphodiesterase 1 (TDP1): qHTS in cells in absence of CPT | DT40 Tdp1-/- hTDP1 cells, no CPT, ATP luminescence, 48 h | AID 686978, 2013 | hit rate 15% among 420,000 | Potency, µM (doses to about 46.2 µM), hits mostly inhibitors; further: nearly all actives have a fitted effect of over 55% in size
#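 Seeded 400 DT40-hTDP1 cells/well (vehicle DMSO, no 20 nM CPT); pinned compounds; ≥48 hr at 37 °C; CellTiter-Glo luminescence as viability measure.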
# IL-1B inflam inh = blocks inflammasome-driven IL-1 beta release; AID 743279; activity change, % at 57.5 µM; hit rate 4.7% among 360,000; THP-1 LPS/ATP IL-1B secretion, AlphaLISA, 16 h; hits give low values; in the data active means activity change below about -50%; inconclusive means mostly about -30% to -49%
#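 THP-1 cells pretreated 1 hr with compounds (up to 57.5 uM final), then stimulated with LPS (250 ng/mL final) plus ATP (1.25 mM final); secreted IL-1B measured by AlphaLISA after 16 hr, decreased signal indicating inhibition.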
# Gal4-VP16 FLuc = Gal4-VP16 reporter inhibition counter-screen; Drosophila S2 Gal4-VP16 UAS-luciferase, luminescence, 20 h; Potency, µM (highest dose often 53.6 µM), most hits filed as inhibitors; hit rate 3.5% among 310,000;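 further: Gal4-VP16 expression switched on by copper sulfate through the metallothionein promoter; nearly all actives have a fitted effect of over 50% in size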
# ELG1 repair inh = ELG1-dependent DNA repair inhibition | Potency, µM (highest dose often 46.1 µM), most hits filed as inhibitors | hit rate 2.3% among 330,000 | HEK293T ELG1-luciferase reporter, luminescence, 16 h; DNA damage induced by 5-fluorouridine | AID 504467; further: nearly all actives have a fitted effect of over 55% in size
#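 Step one: seed 2,000 cells per well. Step two: pin-transfer compound or DMSO alongside 5-fluorouridine. Step three: incubate 16 hr, 37 °C, 5% CO2. Step four: add ONE-Glo, wait 30 min, read luminescence.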
# DT40 TDP1 CPT = DT40-hTDP1 cell growth loss with CPT | Potency, µM (titrated, usually from 46.2 µM), most hits filed as inhibitors | hit rate 12% among 420,000 | chicken DT40 Tdp1-/-;hTDP1 cells + 20 nM CPT, ATP luminescence, 48 h; further: nearly all actives have a fitted effect of over 55% in size
#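 Chicken DT40 Tdp1-/- cells complemented with human TDP1, 400 cells/well, exposed to compounds plus 20 nM camptothecin for at least 48 h at 37 C; viability read as ATP content by CellTiter-Glo luminescence.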
# RORgamma inh = inhibitors of mouse ROR gamma transcriptional activity. Drosophila S2 Gal4-RORgamma UAS-luciferase reporter, 20 h. Potency, µM (titrated, usually from 53.6 µM), usual class: inhibitors. hit rate 5.4% among 310,000. AID 2551; further: nearly all actives have a fitted effect of over 60% in size
# Target sequence (P51450 whole entry, looked up, the tested form may be a part): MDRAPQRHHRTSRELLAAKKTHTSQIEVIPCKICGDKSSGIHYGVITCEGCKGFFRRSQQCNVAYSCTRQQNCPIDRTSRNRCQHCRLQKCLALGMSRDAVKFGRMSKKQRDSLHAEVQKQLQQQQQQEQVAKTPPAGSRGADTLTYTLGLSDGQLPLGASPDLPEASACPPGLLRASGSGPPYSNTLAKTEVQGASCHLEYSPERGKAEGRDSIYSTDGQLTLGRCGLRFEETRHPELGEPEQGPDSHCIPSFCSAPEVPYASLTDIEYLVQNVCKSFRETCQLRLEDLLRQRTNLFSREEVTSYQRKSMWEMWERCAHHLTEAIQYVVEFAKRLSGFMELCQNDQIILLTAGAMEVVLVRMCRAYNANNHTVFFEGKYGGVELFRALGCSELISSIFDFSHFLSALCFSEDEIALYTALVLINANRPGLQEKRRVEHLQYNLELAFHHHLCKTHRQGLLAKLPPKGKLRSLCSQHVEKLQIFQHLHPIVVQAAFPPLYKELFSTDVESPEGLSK
#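 Drosophila Schneider cells stably carrying a metallothionein-driven Gal4 DBD–ROR gamma fusion and a UAS-Photinus luciferase reporter were exposed to compound for 1 hr, then induced with copper sulfate (700 uM final) for 20 hr at ambient temperature before luminescence reading.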
# Hits are given with their value; 0 = inactive; ? = inconclusive; - = no result shown; [ ] = remark or other dose. Unless noted, the call rests on the fitted dose curve; in most records, active means well fitted curve in the direction sought with a large enough effect; inconclusive means small, poorly fitted or top-dose-only effect, or another doubt; inactive means no such curve, though single readings can be large; an effect the other way counts as inactive or inconclusive.
SMILES,TDP1 cell noCPT,IL-1B inflam inh,Gal4-VP16 FLuc,ELG1 repair inh,DT40 TDP1 CPT,RORgamma inh
COc1ccc(C2C(C#N)=C(N)N(c3cccnc3)C3=C2C(=O)CC(C)(C)C3)cc1OC (stereo not drawn),?,0,0,0,23µM,0
CC1=C(c2ccc(C)c(C)c2)S(=O)(=O)N=C1N1CCC(C(=O)N2CCC(C)CC2)CC1,6.51µM,-,-,-,?,-
CC1(C(=O)NS(=O)(=O)c2ccccc2Cl)CCN1C(=O)CC1CC1 (stereo not drawn),0,0,-,-,0,-
COCCNc1cc(C)nc2cc(-c3ccc(C)cc3)nn12,0,0,0,0,0,?
O=c1[nH]c(=S)c2n[nH]nc2[nH]1,0,-,-,-,0,-
CN(C(=O)COC(=O)c1ccc(Br)c(S(=O)(=O)N2CCOCC2)c1)C1CCCCC1,?,0,-,?,?,-
Cc1ccccc1-c1csc(C(O)c2cccnc2)n1 (stereo not drawn),?,0,-,-,?,-
CCCNC(=O)C1(C)CCCN(C(=O)c2c(C)noc2C)C1 (stereo not drawn),0,0,-,-,0,-
COc1ccc(CCNC(=O)c2ccc(Cl)cc2)cc1OC,?,0,0,0,0,0
O=C(CSc1nnnn1-c1ccc(F)cc1)c1ccc(O)c(O)c1,?,0,0[10 µM],0,18µM,0
Cc1cccc(N(CC(O)CON=C2c3ccccc3-c3ccccc32)S(C)(=O)=O)c1 (stereo not drawn),?,?,0,?,?,0
COc1cccc(/C=C2/SC(=S)N(CC(=O)NNC(=O)c3ccccc3OC)C2=O)c1,0,0,?,0,0,10µM
Cc1cc(C)cc(NC(=O)COC(=O)CCn2c(C)csc2=O)c1,0,0,-,0,0,-
O=C(Cc1ccc(NC(=O)N2CCCCc3ccccc32)cc1)NCc1ccccc1Br,23.1µM,-,-,-,?,-
COc1ccc(-c2ccnc3nc(N4CCOCC4)nn23)cc1,0,0,0,0,0,0
CN(C)S(=O)(=O)c1cccc(NC(=O)COc2cccc3ccccc23)c1,0,0,-,0,0,-
COc1ccc(NC(=O)Cn2c(=O)n(-c3cc(C)cc(C)c3)c(=O)c3oc4ccccc4c32)cc1OC,8.2µM,-,-,-,8.2µM,-
CCCn1c(-c2ccc(OC)cc2)nc2ccccc21,3.7µM,0,0,0,2.6µM,?
O=C(N/N=C/c1ccoc1)c1ccccc1,0,0,0,?,0,0
O=C(Nc1ccccc1)N(O)c1ccc(Cl)cc1,29.1µM,0,0,?,18.4µM,0
O=C(COc1cc(F)ccc1[N+](=O)[O-])NCCN1C(=O)CSC1=O,0,?,-,0,0,-
CCc1nc2ccc(C(=O)Nc3ccc(NC(C)=O)cc3)cn2c1N(C)CCC(C)C,20.6µM,0,-,-,?,-
CCC1CCCCN1C(=O)CSc1nc(-c2ccc(OC)c(OC)c2)cc(C(F)(F)F)n1 (stereo not drawn),23µM,-,-,-,?,-
COc1cc(C)ccc1OCCSc1nc(-c2cccc(C)c2)nc2cc(=O)[nH]n12,21µM,-,-,-,16µM,-
Cc1ccc(NC(=O)NC(=O)COc2ccccc2C(N)=O)c(C)c1,0,0,-,?,0,-
SMILES,TDP1 cell noCPT,IL-1B inflam inh,Gal4-VP16 FLuc,ELG1 repair inh,DT40 TDP1 CPT,RORgamma inh
CCOC(=O)CSc1nc2ccc(NC(=O)c3ccccc3F)cc2s1,0,-,-,-,0,-
C[C@H]1CN([C@@H](C)CO)C(=O)c2cccc(NS(=O)(=O)c3ccc(Cl)cc3)c2O[C@@H]1CN(C)CC1CCCCC1,?,0,-,0,?,-
CC[C@]12c3[nH]c4ccc(OC)cc4c3CCN1C(=O)C(CC(=O)NC/C=C(\C)CCC=C(C)C)C[C@@H]2C(=O)N1CCN(C(=O)C2CC2)CC1 (stereo partly drawn),?,-62,-,0,?,-
COc1cccc(NC(=O)C(Cc2ccccc2)NS(=O)(=O)c2ccc3c(c2)c(=O)n(C)c(=O)n3C)c1 (stereo not drawn),?,-,-,-,0,-
CCCCCCN1C[C@@H](O)[C@H](n2cc(C3CC3)nn2)C[C@@H]1c1ccc(OC)cc1,?,0,-,-,?,-
CC(C)CC(COCc1ccc(F)cc1)N1CCN(C(=O)c2cccc(C(F)(F)F)c2)CCC1=O (stereo not drawn),?,0,0,0,?,0
CCC(C)(C)NC(=O)CN(Cc1ccc(F)cc1)C(=O)CCC(=O)Nc1ccccn1,0,0,0,0,0,0
CN(CCCn1c(=S)[nH]c2ncccc2c1=O)Cc1ccccc1,0,0,0,0,0,0
COc1ccc(/C=N/n2c(N)nc(-c3ccccc3)c2-c2ccccc2)cc1,16.4µM,?,?,0,25.9µM,?
COc1cc2nc(N(CCCN(C)C)C(=O)c3ccc(C(=O)c4ccccc4)cc3)sc2cc1OC,?,-105.1,-,?,?,-
c1ccc2sc(SN3CCOCC3)nc2c1,?,0,7.08µM,0,0,10µM
